# Compound activity: PubChem BioAssay, National Center for Advancing Translational Sciences (NCATS)
# Rows were chosen to be rich in hits. Some 2.3% of all compounds tested hit in one or more screens of this group.
# A549 tox: counter-screen for Nrf2 inhibitors: cytotoxicity in A549 cells | A549 ARE-Fluc cells, CellTiter-Fluor viability, 18-24 h | Potency, µM (series often up to 46 µM), without a hit: at the highest dose activity change, negative = cytotoxicity, usual class: inhibitors | 390,000 compounds, 0.16% hits | AID 504648; note: potency is the fitted concentration of half-maximal effect; % is set by controls: 0 for no effect and ±100 for the full control effect
#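 A549 ARE-Fluc cells in 5% FBS OPTI-MEM, 5000 cells/well, rested 2 h then exposed to compounds in concentration-response for 18-24 h at 37 °C. Viability by CellTiter-Fluor fluorescence (Ex 405/Em 525) after 30 min; luciferase luminescence (BugLite, 15 min, RT) read afterwards.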
# Apoferritin bind: binds horse apoferritin like a general anesthetic. AID 485281. Potency, µM (series often up to 77.5 µM), for inactives: at the highest dose activity change, negative = displacement, hits mostly inhibitors. apoferritin/1-aminoanthracene competitive binding, fluorescence. 350,000 compounds, 0.074% hits. P02791; note: potency is the fitted concentration of half-maximal effect; % is set by controls: 0 for no effect and ±100 for the full control effect; nearly all actives have a fitted effect of over 20% in size
#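 Horse-spleen apoferritin (10 uM) was mixed with 50% saturated 1-aminoanthracene in PBS, exposed to compounds for 10 min at room temperature, and read for fluorescence (ex 380 nm, em 535 nm). Competitive displacement was fitted with a four-parameter Hill equation.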
# Giardia kill: Giardia lamblia killing; Giardia lamblia trophozoite viability; activity change, % at 7.66 µM, hits read low; 340,000 compounds, 0.15% hits; AID 540267; in the data active = activity change below about -80%; inconclusive = between about -30% and that limit;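 note: parasites exposed to compound for two days anaerobically before the ATP read; % is set by controls: 0 for no effect and ±100 for the full control effect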
#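 Compounds were tested on trophozoites seeded at 100 cells/well and held 48 hrs at 37 deg C anaerobically. An ATP-based luminescent kit measured the remaining live cells.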
# Nrf2 ARE act: Nrf2 pathway activation. AID 624171. Potency, µM (titrated, usually from 46.1 µM), for inactives: at the highest dose activation, hits mostly activators. AREc32 ARE-luciferase reporter (MCF7-derived line), luminescence, 24 h. 410,000 compounds, 0.31% hits; note: potency is the fitted concentration of half-maximal effect; % of control where 0% means no effect; nearly all actives have a fitted effect of over 65% in size
#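 ARE activation measured as luciferase luminescence (Steady-Glo, 30 min RT) in AREc32_Fluc cells after 24 hr compound exposure at 37 deg C, 5% CO2; cells seeded overnight at 1000/well in OPTI-MEM, 5% FBS.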
# mIDH1 inhibitor: human IDH1 R132H inhibition | IDH1-R132H enzyme, NADPH consumption, diaphorase/resazurin fluorescence | AID 602179 | Potency, µM (series often up to 76.6 µM), for the others: top-dose activity change, negative = inhibition, usual class: inhibitors | 390,000 compounds, 0.093% hits; note: potency is the fitted concentration of half-maximal effect; % is set by controls: 0 for no effect and ±100 for the full control effect; nearly all actives have a fitted effect of over 65% in size
# Target sequence (O75874 whole entry R132H, stated change not applied): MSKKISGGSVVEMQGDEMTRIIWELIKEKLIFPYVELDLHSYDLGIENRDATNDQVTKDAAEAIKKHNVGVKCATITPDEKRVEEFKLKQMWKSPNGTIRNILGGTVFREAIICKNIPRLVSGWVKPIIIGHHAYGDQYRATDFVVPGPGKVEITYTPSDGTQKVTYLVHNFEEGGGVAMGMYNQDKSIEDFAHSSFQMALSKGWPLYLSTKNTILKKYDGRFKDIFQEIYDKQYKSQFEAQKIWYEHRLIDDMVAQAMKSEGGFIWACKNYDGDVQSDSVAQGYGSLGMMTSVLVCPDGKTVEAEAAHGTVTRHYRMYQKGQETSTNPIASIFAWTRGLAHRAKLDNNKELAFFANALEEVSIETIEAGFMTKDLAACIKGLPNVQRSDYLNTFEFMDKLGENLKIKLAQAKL
#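 IDH1-R132H (0.5 ug/mL) preincubated 30 min with compound, then NADPH (0.016 mM) and alpha-KG (2 mM) added; 80 min at RT, pH 7.5. Remaining NADPH coupled via diaphorase/resazurin to fluorescence (540/590 nm); concentration-response curves normalized to no-enzyme control.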
# Nrf2 block: inhibitors of Nrf2 signaling | A549 ARE-Fluc reporter, luciferase luminescence, 18-24 h | AID 504444 | 360,000 compounds, 2.1% hits | Potency, µM (top dose mostly 46 µM), inactives show at the top dose activity change, negative = inhibition, hits mostly inhibitors; note: potency is the fitted concentration of half-maximal effect; % is set by controls: 0 for no effect and ±100 for the full control effect; nearly all actives have a fitted effect of over 60% in size
#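 Nrf2 function is reported as luminescence of an ARE-controlled luciferase in A549 cells. Compounds were tested at several concentrations, and a CellTiter-Fluor read on the same wells flagged cytotoxicity.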
# Resorufin autofl: counter-screen for mutant IDH1 inhibitors: fluorescence interference; inhibition of signal, % at 51.2 µM; shares compounds with mIDH1 inhibitor; AID 623980; Resorufin detection reagent fluorescence interference, cell-free; 750 tested, under 10 active;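 note: 0% = wells with normal resorufin and full inhibition = wells lacking resorufin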
# WT IDH1 inh: wild-type IDH1 (human) inhibition counterscreen. AID 623995. Potency, µM (highest dose often 115 µM), inactives show at the top dose activity change, negative = inhibition, most hits filed as inhibitors. 750 compounds, 9% hits. WT IDH1 enzyme, NADPH diaphorase/resazurin fluorescence. shares compounds with mIDH1 inhibitor;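 note: potency is the fitted concentration of half-maximal effect; 0% = full WT IDH1 enzyme control and full inhibition = no enzyme wells; nearly all actives have a fitted effect of over 55% in size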
# Target sequence (O75874 whole entry, looked up): as the sequence (O75874 whole entry R132H, stated change not applied) above, with H132R counted along it
# mIDH1 confirm: inhibits human mutant IDH1 enzyme in cherrypick confirmation; shares compounds with mIDH1 inhibitor; IDH1 R132H enzyme, NADPH diaphorase/resazurin fluorescence; Potency, µM (titrated, usually from 76.6 µM), for the others: at the highest dose activity change, negative = inhibition, most hits filed as inhibitors; 750 compounds, 83% hits; AID 624002; note: potency is the fitted concentration of half-maximal effect; nearly all actives have a fitted effect of over 50% in size
# Starred values were filed as active, the others as inactive; ? = inconclusive; / = no result given. Unless noted, calls come from the whole dose curve; as a rule, active = well fitted curve in the direction sought with a large enough effect; inconclusive = small, poorly fitted or top-dose-only effect, or another doubt; inactive = no such curve, though single readings can be large; an effect the other way counts as inactive or inconclusive.
SMILES,A549 tox,Apoferritin bind,Giardia kill,Nrf2 ARE act,mIDH1 inhibitor,Nrf2 block,Resorufin autofl,WT IDH1 inh,mIDH1 confirm
Cc1cc(C=C2C(=O)NC(=O)NC2=O)c(C)n1-c1ccc2c(c1)OCO2,-8%,-6%,3,5%,4%,7%,/,/,/
O=C(N[C@@H]1CN2CCC1CC2)c1cc(Cl)cc2[nH]cnc12,/,-8%,/,/,/,/,/,/,/
Cc1cc(C=C2C(=O)NC(=S)NC2=O)c(C)n1-c1ccc2c(c1)OCO2,-8%,5%,16,3%,41µM*,1%,2,?,35µM*
CCOP(=S)(OCC)SCn1c(=O)oc2cc(Cl)ccc21,/,-13%,/,/,/,/,/,/,/
FC(F)(F)c1ccc2c(c1)N(CCCN1CCN(CCCl)CC1)c1ccccc1S2,?,-19%,19,4%,37µM*,?,-7,-6%,8.9µM*
Nc1ccc(CCN2CCN(c3cccc(C(F)(F)F)c3)CC2)cc1,-9%,/,49,4%,7%,?,/,/,/
CN1CC(CNC(=O)OCc2ccccc2)CC2c3cccc4c3c(cn4C)CC21 (configuration not stated),/,-11%,/,/,/,/,/,/,/
